Experimental data from PubChem BioAssay (EPA / NIEHS).
Inconclusive results are not listed. The source made the active and inactive calls. Rule for the calls, unless noted: active = hit-call score of the fitted dose curve at least 0.9, where 1 is the maximum; inactive = score below 0.9.

What was measured:
[1] = ATG_TAL_CIS: Attagene CIS-FACTORIAL HepG2 Assay for human TAL Basal Promoter (AID 2282966); settings: HepG2 Attagene cis-factorial TAL promoter reporter; actives raise or lower the signal;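 note: background control endpoint measuring basal TAL promoter reporter mRNA not a specific factor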
How it was run: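 Basal-promoter background-control endpoint from a multiplexed HepG2 reporter panel. Cells were exposed 24 h, then reporter mRNA was read by RT-PCR/CE fluorescence and fitted in both directions relative to DMSO.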

[2] = ATG_TGFb_CIS: Attagene CIS-FACTORIAL HepG2 Assay for human Transforming Growth Factor (TGF) (AID 2282967); settings: HepG2 Attagene CIS TGFb reporter, mRNA transcription; actives raise or lower the signal
How it was run: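 Transient MRTU transfection of HepG2 (FuGene 6). Dose 24 h. TriZol RNA, oligo(dT) RT, PCR, 6-FAM primer extension, HpaI cut, CE. Bidirectional fit, DMSO = baseline.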

[3] = ATG_VDRE_CIS: Attagene CIS-FACTORIAL HepG2 Assay for human Vitamin D Receptor Element (VDRE) (AID 2282968); settings: HepG2 VDRE cis-reporter transcription, actives raise or lower the signal
How it was run: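 Transient MRTU transfection of HepG2, 24 h compound exposure. Readout: reporter transcripts via RT-PCR and capillary electrophoresis, fluorescence. Bidirectional fit vs DMSO.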

[4] = target: X-box-binding protein 1 (Homo sapiens) (UniProt P17861); assay: ATG_Xbp1_CIS: Attagene CIS-FACTORIAL HepG2 Assay for human X-box Binding Protein 1 (XBP1) (AID 2282972); settings: HepG2 XBP1 cis-element reporter, Attagene multiplex; actives raise or lower the signal
How it was run: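 Reporter transcripts were quantified by RT-PCR with fluorescent primer extension and capillary electrophoresis after 24 h chemical exposure. Cells: transiently transfected HepG2 carrying cis-regulated reporter constructs; data fitted bidirectionally relative to DMSO.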

[5] = ATG_M_19_TRANS: Attagene TRANS-FACTORIAL HepG2 Assay for M19 Transcription Factor (Internal Marker) (AID 2282974; active = hit-call score of the fitted dose curve at least 0.9, where 1 is the maximum); settings: HepG2 Attagene TRANS-FACTORIAL M19 internal marker reporter
How it was run: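 Cells: human HepG2, transiently transfected with multiplexed reporter transcription units. Exposure: 24 h. Detection: RT-PCR of reporter mRNA with capillary electrophoresis. Analysis: gain-of-signal vs DMSO.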

[6] = ATG_GAL4_TRANS: Attagene TRANS-FACTORIAL HepG2 Assay for GAL4 (Internal Marker) (AID 2282976; active = hit-call score of the fitted dose curve at least 0.9, where 1 is the maximum); settings: HepG2 Attagene TRANS GAL4 internal marker reporter
How it was run: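 Background-control readout: GAL4-UAS reporter transcript in transiently transfected HepG2 cells after 24 h compound exposure. Measured by RT-PCR, 6-FAM primer extension, HpaI digest and capillary electrophoresis; gain-of-signal fit versus DMSO.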

[7] = target: Estrogen-related receptor gamma (Homo sapiens) (UniProt P62508); assay: ATG_ERRg_TRANS: Attagene TRANS-FACTORIAL HepG2 Assay for human Estrogen-Related Receptor gamma (ERRg) (AID 2282977; active = hit-call score of the fitted dose curve at least 0.9, where 1 is the maximum;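 note: hits increase reporter signal over DMSO so potencies reflect activators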); settings: HepG2 Attagene TRANS reporter, ERRg transactivation
How it was run: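 Exogenous NR-Gal4 chimera activity was assessed in HepG2 cells bearing transfected GAL4-UAS reporters. After 24 h dosing, total RNA underwent RT-PCR, fluorescent primer extension and HpaI digestion before capillary electrophoresis, with gain of signal scored against DMSO.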

[8] = target: Nuclear receptor subfamily 1 group I member 3 (Homo sapiens) (UniProt Q14994); assay: ATG_CAR_TRANS: Attagene TRANS-FACTORIAL HepG2 Assay for human Constitutive Androstane Receptor (CAR) (AID 2282969; active = hit-call score of the fitted dose curve at least 0.9, where 1 is the maximum;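 note: activators raise reporter mRNA above DMSO so AC50 marks induction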); settings: HepG2 Attagene TRANS-FACTORIAL CAR reporter
How it was run: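 Transiently transfected HepG2, multiplex TRANS reporters (CAR-Gal4 chimera driving GAL4-UAS reporter). 24 h dosing. Readout: reporter transcript by RT-PCR + capillary electrophoresis, fluorescence intensity; positive direction vs DMSO.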

[9] = target: Steroid hormone receptor ERR1 (Homo sapiens) (UniProt P11474); assay: ATG_ERRa_TRANS: Attagene TRANS-FACTORIAL HepG2 Assay for human Estrogen-Related Receptor alpha (ERRa) (AID 2282971; active = hit-call score of the fitted dose curve at least 0.9, where 1 is the maximum); settings: HepG2 Attagene TRANS reporter, ERRa transactivation
How it was run: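 HepG2 cells transiently transfected with GAL4-UAS reporter units and chimeric NR-Gal4 constructs; after 24 hour compound incubation, reporter mRNA quantified by RT-PCR, fluorescent labelling and capillary electrophoresis, gain of signal versus DMSO.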

Measured: AC50

Nuclear receptor subfamily 1 group I member 3 (Homo sapiens), sequence (Q14994 whole entry, looked up, the tested form may be a part): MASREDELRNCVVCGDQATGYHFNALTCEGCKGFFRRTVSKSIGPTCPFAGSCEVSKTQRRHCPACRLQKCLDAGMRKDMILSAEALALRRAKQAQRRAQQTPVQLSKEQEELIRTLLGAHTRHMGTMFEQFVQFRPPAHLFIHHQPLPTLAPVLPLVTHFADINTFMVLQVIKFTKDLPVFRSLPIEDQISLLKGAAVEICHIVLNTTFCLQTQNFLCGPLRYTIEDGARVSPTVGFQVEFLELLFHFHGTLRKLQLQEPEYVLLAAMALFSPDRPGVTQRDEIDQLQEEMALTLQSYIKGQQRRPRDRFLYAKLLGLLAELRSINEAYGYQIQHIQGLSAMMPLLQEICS
Steroid hormone receptor ERR1 (Homo sapiens), sequence (P11474 whole entry, looked up, the tested form may be a part): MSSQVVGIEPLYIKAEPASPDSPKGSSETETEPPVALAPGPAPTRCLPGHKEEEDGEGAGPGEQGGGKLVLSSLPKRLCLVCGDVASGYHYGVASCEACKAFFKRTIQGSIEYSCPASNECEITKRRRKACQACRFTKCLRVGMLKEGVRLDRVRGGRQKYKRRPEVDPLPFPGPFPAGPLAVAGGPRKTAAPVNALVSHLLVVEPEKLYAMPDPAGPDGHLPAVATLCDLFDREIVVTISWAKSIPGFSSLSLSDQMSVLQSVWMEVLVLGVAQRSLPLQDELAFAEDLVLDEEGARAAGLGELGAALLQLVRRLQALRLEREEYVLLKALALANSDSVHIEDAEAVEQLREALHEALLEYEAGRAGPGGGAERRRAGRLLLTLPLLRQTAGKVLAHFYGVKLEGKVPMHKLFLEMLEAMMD
X-box-binding protein 1 (Homo sapiens), sequence (P17861 whole entry, looked up): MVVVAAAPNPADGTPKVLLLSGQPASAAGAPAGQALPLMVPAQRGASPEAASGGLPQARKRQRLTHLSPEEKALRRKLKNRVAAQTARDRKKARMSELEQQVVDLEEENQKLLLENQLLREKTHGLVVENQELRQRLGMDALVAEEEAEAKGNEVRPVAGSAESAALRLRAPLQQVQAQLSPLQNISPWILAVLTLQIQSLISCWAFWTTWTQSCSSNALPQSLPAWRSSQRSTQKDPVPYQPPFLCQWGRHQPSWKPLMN
Estrogen-related receptor gamma (Homo sapiens), sequence (P62508 whole entry, looked up, the tested form may be a part): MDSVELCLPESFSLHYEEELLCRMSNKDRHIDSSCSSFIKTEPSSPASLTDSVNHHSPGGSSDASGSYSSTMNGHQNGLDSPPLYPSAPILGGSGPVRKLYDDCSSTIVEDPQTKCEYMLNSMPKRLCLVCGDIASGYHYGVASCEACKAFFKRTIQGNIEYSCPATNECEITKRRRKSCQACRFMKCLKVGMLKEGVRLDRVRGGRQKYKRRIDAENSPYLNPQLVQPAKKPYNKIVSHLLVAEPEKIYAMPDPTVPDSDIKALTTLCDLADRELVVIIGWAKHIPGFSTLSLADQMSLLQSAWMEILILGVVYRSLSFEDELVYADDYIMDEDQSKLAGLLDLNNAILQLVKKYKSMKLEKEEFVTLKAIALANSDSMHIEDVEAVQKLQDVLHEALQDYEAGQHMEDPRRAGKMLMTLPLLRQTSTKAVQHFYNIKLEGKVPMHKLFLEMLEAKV

CCc1ccc(O)cc1
inactive: [1] | [2] | [3] | [4] | [5] | [6] | [7]

CC(C)Nc1nc(N)nc(Cl)n1
inactive: [1] | [2] | [3] | [4] | [5]

Cc1c(Cl)cccc1[N+](=O)[O-]
inactive: [1] | [2] | [3] | [4] | [5]

CCOC(=O)c1ccc(N)cc1
inactive: [1] | [2] | [3] | [4] | [5] | [6]

NCc1ccco1
inactive: [1] | [2] | [3] | [4]

O=C1OC[C@H](Cc2cccc(O)c2)[C@H]1Cc1cccc(O)c1
active: [3] 21.8 µM
inactive: [1] | [2] | [4]

CC(C)c1ccccc1O
inactive: [1] | [2] | [3] | [4] | [5]

CCOC(=O)CN
inactive: [1] | [2] | [3] | [4] | [6]

[O-]n1ccccc1=S.[O-]n1ccccc1=S.[Zn+2]
inactive: [1] | [2] | [3] | [4] | [6]

Nc1ccc(Cl)c([N+](=O)[O-])c1
inactive: [1] | [2] | [3] | [4] | [5]

O=C1OC2(c3ccccc31)c1ccc(O)c(Br)c1Oc1c2ccc(O)c1Br
active: [3] 27.3 µM
inactive: [1] | [2] | [4]

C=C(C)C(=O)OCCOCCOCCOCCOC(=O)C(=C)C
inactive: [1] | [2] | [3] | [4] | [5] | [6]

COc1ccc(CCC(C)=O)cc1
inactive: [1] | [2] | [3] | [4] | [5] | [6]

CCCCC(CC)C(=O)OC(C)C (centres undefined)
inactive: [1] | [2] | [3] | [4] | [5] | [6]

C=C(C)C1CC=C(C)C(=O)C1 (centres undefined)
inactive: [1] | [2] | [3] | [4]

C=C(C)[C@H]1CC=C(C)C(=O)C1
inactive: [1] | [2] | [3] | [4]

OCc1cccc(Oc2ccccc2)c1
inactive: [1] | [2] | [3] | [4] | [5] | [6]

Nc1ccc2cc(S(=O)(=O)O)cc(O)c2c1N=Nc1ccccc1C(F)(F)F
inactive: [1] | [2] | [3] | [4] | [5]

CCOc1ccccc1O
inactive: [1] | [2] | [3] | [4] | [6]

O=C1OC(=O)c2c(Br)c(Br)c(Br)c(Br)c21
inactive: [1] | [2] | [3] | [4] | [6]

COc1ccc(CCO)cc1
inactive: [1] | [2] | [3] | [4] | [5]

CC1(C)O[C@@H]2[C@@H](CO[C@@]3(COS(N)(=O)=O)OC(C)(C)O[C@@H]23)O1
inactive: [1] | [2] | [3] | [4]

CCCSc1ccc2nc(NC(=O)OC)[nH]c2c1
inactive: [1] | [2] | [3] | [4] | [5]

C=C(C)C(=O)OCCOCCOCCOC(=O)C(=C)C
inactive: [1] | [2] | [3] | [4] | [5] | [6]

C[Si](C)(C)O[Si](C)(C)C
inactive: [1] | [2] | [3] | [4] | [5]

CCC(=O)OCCOc1ccccc1
inactive: [1] | [2] | [3] | [4] | [5] | [6]

COc1cc(C(C)C)ccc1C
inactive: [1] | [2] | [3] | [4]

CN(C)CCOc1ccc(/C(=C(/CCCl)c2ccccc2)c2ccccc2)cc1
inactive: [1] | [2] | [3] | [4] | [5] | [6]

CC(=O)CC(=O)Nc1ccccc1
inactive: [1] | [2] | [3] | [4] | [6]

CCCC(O)C(O)CO (centres undefined)
inactive: [1] | [2] | [3] | [4] | [5]

C=CC(C)(O)CCC=C(C)C (centres undefined)
inactive: [1] | [2] | [3] | [4] | [6]

COC(C)(C)CCO
inactive: [1] | [2] | [3] | [4] | [5] | [7]

CCOC(=O)C1OC1c1ccccc1 (centres undefined)
inactive: [1] | [2] | [3] | [4] | [5] | [6]

CCCCC(CC)COC(=O)c1ccc(O)cc1 (centres undefined)
inactive: [1] | [2] | [3] | [4] | [6]

O=C1OC(=O)c2c(Cl)c(Cl)c(Cl)c(Cl)c21
inactive: [1] | [2] | [8] | [9] | [4] | [5] | [6] | [7]

CC1(C)C(=O)N(Cl)C(=O)N1Br
inactive: [1] | [2] | [8] | [4] | [5]

COC(CC(C)CCCC(C)(C)O)OC (centres undefined)
inactive: [1] | [2] | [3] | [4] | [6]

O=C(O)CNc1ccccc1
inactive: [1] | [2] | [8] | [9] | [4] | [7]

c1ccc(Oc2ccccc2)cc1
inactive: [1] | [2] | [8] | [4] | [5]

CCCC(=O)OC(C)(C)Cc1ccccc1
inactive: [1] | [2] | [8] | [4] | [5] | [6]

CCOC(=O)[C@@H](C)Oc1ccc(Oc2nc3ccc(Cl)cc3o2)cc1
inactive: [1] | [2] | [3] | [5] | [7]

CC1=C(Br)C(=O)C(Br)=C/C1=C(/c1ccccc1S(=O)(=O)O)c1cc(Br)c(O)c(Br)c1C
active: [3] 40.8 µM
inactive: [1] | [2] | [5] | [6]

C=Cc1ccc(C(C)(C)C)cc1
inactive: [1] | [2] | [8] | [4] | [5] | [6]

CC/C=C\CC/C=C/CO
inactive: [1] | [2] | [8] | [4] | [6] | [7]

Cc1cc(C)nc(NS(=O)(=O)c2ccc(N)cc2)n1
inactive: [1] | [2] | [8] | [4] | [5]

CC1(C)CCC[C@]2(C)[C@H]3CCO[C@]3(C)CC[C@@H]12
inactive: [1] | [2] | [8] | [4] | [6]

C=CC(=O)OCCC#N
active: [4] 36.4 µM
inactive: [1] | [2] | [8] | [9] | [7]

CS(=O)(=O)c1ccc(C2=C(c3ccccc3)C(=O)OC2)cc1
inactive: [1] | [2] | [8] | [9] | [4] | [6]

CCCCCCC(=O)c1ccccc1
inactive: [1] | [2] | [8] | [4]

CCCCC(CC)COC(C)=O (centres undefined)
inactive: [1] | [2] | [8] | [9] | [4] | [5] | [6]

Nc1ccn([C@H]2CS[C@@H](CO)O2)c(=O)n1
inactive: [1] | [2] | [8] | [4] | [5]

N[C@@H](Cc1cc(I)c(Oc2cc(I)c(O)c(I)c2)c(I)c1)C(=O)O
inactive: [1] | [2] | [8] | [4] | [5]

C[C@H]1O[C@@H](O[C@H]2[C@@H](O)C[C@H](O[C@H]3[C@@H](O)C[C@H](O[C@H]4CC[C@@]5(C)[C@H](CC[C@@H]6[C@@H]5C[C@@H](O)[C@]5(C)[C@@H](C7=CC(=O)OC7)CC[C@]65O)C4)O[C@@H]3C)O[C@@H]2C)C[C@H](O)[C@@H]1O
inactive: [1] | [2] | [5]
active: [3] 0.226 µM

CCCCSCCCC
inactive: [1] | [2] | [8] | [4] | [6]
